# Measurements reported in the supplement of paper PMC10849652.
# About 7,900 targets were measured; listed, in parts, are those with a hit and a random draw of the rest. About 0.6% of all pairs of compound and target were hits. A number with no mark means an inactive call.
# How the values were obtained:
# Experiment in all cases: log2 fold change, soluble protein after heating vs DMSO (PISA); higher = thermal stabilisation; K562 cells, 10 uM, 30 min; active = over 0.2 and 3.5 SD of the protein, either way, in both replicates (recomputed)
# erlotinib = compound: C#Cc1cccc(Nc2ncnc3cc(OCCOC)c(OCCOC)cc23)c1 [erlotinib]
# Method in brief: (§1)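 Soluble protein was quantified by TMTpro 16plex LC-MS/MS after channel sums were equalised. It was obtained as the supernatant after 21,000xg for 90 min from pooled aliquots of K562 cells (2×10^6 cells/mL, 10 μM compound, 30 min) heated for 3 min across 48°C-58°C and extracted in PBS with 0.5% NP-40 at 4°C. Thermal stability values are relative to control samples and come from duplicates. They are given as log2 fold changes.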
# [1] = compound: C/C(=N\NC(=O)C1=CC(=CC=C1)S(=O)(=O)N2CCOCC2)/C3=C(C=CC(=C3)Cl)O
# Method in brief: as §1
# [2] = compound: C1=CC(=C(C=C1Cl)C2=NC3=NC=CN=C3C(=N2)NC4=CC=NC=C4)F
# Method in brief: as §1
# [3] = compound: C1=CC(=CC=C1C2=NC3=C(N2)C=C(C=C3)C(=O)N)OC4=CC=C(C=C4)Cl
# Method in brief: as §1
# [4] = compound: C1=CC2=C(C=CC(=C2)/C=C\3/C(=O)NC(=NCC4=CC=CS4)S3)N=C1
# Method in brief: as §1
# [5] = compound: C1=CC2=NC=CN=C2C=C1/C=C/3\C(=O)NC(=O)S3
# Method in brief: as §1
# [6] = compound: C1=CC=C(C=C1)C2=NC(=C(N2)C3=CC=NC=C3)C4=CC(=C(C=C4)Cl)O
# Method in brief: as §1
# [7] = compound: C1=CC=C2C(=C1)C3=NNC4=CC=CC(=C43)C2=O
# Method in brief: as §1
# [8] = compound: C1CCN(C1)C(=O)NC2=CC=CC(=C2)NC3=NC=C(C(=N3)NCCC4=CN=CN4)Br
# Method in brief: as §1
# [9] = compound: C1CN(CCC1(CC2=CC=C(C=C2)Cl)N)C3=NC=NC4=C3C=CN4
# Method in brief: as §1
# IRAK-1-4 Inhibitor I = compound: C1COCCN1CCN2C3=CC=CC=C3N=C2NC(=O)C4=CC(=CC=C4)[N+](=O)[O-] [IRAK-1-4 Inhibitor I]
# Method in brief: as §1
# ibrutinib = compound: C=CC(=O)N1CCC[C@@H](n2nc(-c3ccc(Oc4ccccc4)cc3)c3c(N)ncnc32)C1 [ibrutinib]
# Method in brief: as §1
# [10] = compound: CC(=O)c1cnc2ccc(-c3cc(Cl)c(O)c(Cl)c3)nc2c1N[C@H]1CC[C@H](CN(C)C)CC1
# Method in brief: as §1
# ralimetinib = compound: CC(C)(C)Cn1c(N)nc2ccc(-c3[nH]c(C(C)(C)C)nc3-c3ccc(F)cc3)nc21 [ralimetinib]
# Method in brief: as §1
# [11] = compound: CC(C)(O)CC(=O)NCCn1ccc2ncnc(Nc3ccc(Oc4cccc(C(F)(F)F)c4)c(Cl)c3)c21
# Method in brief: as §1
# [12] = compound: CC(C)C1=C2N=C(C=C(N2N=C1)NCC3=CC=CC=C3)NCCCCCCN
# Method in brief: as §1
# [13] = compound: CC(C)C[C@@H](C=O)NC(=O)[C@H](CC(C)C)NC(=O)[C@H](CC(C)C)NC(=O)OCc1ccccc1
# Method in brief: as §1
# pinometostat = compound: CC(C)N(C[C@H]1O[C@@H](n2cnc3c(N)ncnc32)[C@H](O)[C@@H]1O)[C@H]1C[C@@H](CCc2nc3cc(C(C)(C)C)ccc3[nH]2)C1 [pinometostat]
# Method in brief: as §1
# [14] = compound: CC1=C(C(CC(=O)N1)C2=CC=C(C=C2)C(F)(F)F)C(=O)NC3=C(C=C4C(=C3)C=NN4)F
# Method in brief: as §1
# [15] = compound: CC1=C(C2=C(C=C1)C(=O)C3=CC=CC=C3N2CCCN)C
# Method in brief: as §1
# Sequence of UniProt Q15057 (Q15057 whole entry, looked up): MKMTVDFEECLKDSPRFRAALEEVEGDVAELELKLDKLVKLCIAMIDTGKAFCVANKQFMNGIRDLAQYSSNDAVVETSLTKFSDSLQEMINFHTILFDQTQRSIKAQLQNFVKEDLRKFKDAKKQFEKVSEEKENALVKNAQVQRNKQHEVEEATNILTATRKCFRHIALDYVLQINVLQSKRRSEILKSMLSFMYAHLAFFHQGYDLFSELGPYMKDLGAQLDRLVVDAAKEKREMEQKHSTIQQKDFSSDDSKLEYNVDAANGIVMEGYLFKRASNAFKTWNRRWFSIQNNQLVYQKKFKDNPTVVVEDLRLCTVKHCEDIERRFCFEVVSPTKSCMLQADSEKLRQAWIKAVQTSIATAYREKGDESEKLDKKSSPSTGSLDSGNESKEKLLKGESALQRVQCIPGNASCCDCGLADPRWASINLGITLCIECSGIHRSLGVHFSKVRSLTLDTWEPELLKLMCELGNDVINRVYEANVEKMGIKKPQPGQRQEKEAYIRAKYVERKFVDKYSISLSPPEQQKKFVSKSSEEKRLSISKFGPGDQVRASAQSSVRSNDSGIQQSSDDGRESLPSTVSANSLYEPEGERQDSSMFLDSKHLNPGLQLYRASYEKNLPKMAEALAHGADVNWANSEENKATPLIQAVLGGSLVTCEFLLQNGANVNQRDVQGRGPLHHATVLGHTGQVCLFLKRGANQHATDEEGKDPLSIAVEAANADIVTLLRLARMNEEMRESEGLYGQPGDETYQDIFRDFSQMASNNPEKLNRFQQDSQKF
# Sequence of UniProt P54922 (P54922 whole entry, looked up): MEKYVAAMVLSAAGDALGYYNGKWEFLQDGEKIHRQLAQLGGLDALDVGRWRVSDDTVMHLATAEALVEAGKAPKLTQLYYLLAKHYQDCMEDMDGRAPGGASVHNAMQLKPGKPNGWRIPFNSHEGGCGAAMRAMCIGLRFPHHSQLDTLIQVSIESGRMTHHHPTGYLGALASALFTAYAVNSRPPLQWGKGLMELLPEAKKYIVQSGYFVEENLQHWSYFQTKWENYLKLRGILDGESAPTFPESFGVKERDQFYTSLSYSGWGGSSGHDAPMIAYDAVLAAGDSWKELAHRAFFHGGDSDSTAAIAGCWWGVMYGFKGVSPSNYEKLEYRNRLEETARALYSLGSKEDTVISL
# Sequence of UniProt Q9HCU9 (Q9HCU9 whole entry, looked up): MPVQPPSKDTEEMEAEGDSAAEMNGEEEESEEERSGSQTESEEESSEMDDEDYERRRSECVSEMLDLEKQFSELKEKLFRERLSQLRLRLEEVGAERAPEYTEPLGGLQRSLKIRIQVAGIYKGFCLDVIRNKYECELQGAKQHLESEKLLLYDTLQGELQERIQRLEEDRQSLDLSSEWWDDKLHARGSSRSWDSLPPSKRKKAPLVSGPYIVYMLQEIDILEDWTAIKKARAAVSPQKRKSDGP
# Sequence of UniProt P24666 (P24666 whole entry, looked up): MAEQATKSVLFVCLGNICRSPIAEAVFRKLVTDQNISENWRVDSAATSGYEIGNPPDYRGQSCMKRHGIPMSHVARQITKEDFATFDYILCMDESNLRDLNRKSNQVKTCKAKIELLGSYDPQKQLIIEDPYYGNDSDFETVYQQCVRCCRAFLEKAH
# Sequence of UniProt Q99943 (Q99943 whole entry, looked up): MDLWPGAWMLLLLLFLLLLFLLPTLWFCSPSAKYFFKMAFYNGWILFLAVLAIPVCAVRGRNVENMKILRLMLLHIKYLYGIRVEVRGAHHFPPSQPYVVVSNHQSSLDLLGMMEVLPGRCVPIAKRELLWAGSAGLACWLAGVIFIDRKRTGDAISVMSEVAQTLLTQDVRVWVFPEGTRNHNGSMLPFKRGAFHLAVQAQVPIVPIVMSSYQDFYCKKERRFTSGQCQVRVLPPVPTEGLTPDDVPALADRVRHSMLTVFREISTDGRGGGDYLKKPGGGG
# Sequence of UniProt P05091 (P05091 whole entry, looked up): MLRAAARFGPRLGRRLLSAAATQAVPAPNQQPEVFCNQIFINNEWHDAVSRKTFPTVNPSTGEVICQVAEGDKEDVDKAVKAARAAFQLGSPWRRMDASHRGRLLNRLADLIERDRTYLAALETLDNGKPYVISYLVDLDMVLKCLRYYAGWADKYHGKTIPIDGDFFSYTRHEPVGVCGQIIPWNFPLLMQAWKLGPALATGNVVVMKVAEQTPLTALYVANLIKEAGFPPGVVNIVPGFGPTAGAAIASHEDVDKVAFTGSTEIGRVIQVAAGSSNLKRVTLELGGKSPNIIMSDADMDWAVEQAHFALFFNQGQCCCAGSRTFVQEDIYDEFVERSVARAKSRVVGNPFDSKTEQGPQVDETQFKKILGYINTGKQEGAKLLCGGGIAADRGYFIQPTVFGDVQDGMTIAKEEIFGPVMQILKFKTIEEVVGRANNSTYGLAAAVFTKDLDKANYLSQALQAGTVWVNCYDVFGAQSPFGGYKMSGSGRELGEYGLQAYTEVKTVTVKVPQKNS
# Sequence of UniProt P54252 (P54252 whole entry, looked up): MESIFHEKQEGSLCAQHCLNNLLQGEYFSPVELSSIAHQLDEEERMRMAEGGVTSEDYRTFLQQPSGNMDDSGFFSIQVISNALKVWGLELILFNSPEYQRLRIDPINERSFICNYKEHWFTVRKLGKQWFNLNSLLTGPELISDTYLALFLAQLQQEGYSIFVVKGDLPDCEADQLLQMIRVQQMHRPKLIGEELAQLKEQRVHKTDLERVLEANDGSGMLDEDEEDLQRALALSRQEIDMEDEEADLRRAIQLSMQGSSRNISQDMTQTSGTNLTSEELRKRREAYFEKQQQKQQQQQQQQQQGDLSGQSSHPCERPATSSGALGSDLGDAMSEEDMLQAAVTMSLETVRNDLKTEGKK
# Sequence of UniProt Q9H6S1 (Q9H6S1 whole entry, looked up): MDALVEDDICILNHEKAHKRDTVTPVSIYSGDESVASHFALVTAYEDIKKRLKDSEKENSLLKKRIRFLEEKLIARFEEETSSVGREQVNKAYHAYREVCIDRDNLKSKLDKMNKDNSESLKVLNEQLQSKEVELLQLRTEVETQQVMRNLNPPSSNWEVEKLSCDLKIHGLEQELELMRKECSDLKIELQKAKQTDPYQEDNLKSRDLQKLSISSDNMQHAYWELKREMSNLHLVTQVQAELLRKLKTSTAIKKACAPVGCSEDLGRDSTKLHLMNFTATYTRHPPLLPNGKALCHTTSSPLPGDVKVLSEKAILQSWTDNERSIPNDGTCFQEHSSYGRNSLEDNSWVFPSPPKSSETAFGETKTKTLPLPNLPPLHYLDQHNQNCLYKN
# Sequence of UniProt P53367 (P53367 whole entry, looked up): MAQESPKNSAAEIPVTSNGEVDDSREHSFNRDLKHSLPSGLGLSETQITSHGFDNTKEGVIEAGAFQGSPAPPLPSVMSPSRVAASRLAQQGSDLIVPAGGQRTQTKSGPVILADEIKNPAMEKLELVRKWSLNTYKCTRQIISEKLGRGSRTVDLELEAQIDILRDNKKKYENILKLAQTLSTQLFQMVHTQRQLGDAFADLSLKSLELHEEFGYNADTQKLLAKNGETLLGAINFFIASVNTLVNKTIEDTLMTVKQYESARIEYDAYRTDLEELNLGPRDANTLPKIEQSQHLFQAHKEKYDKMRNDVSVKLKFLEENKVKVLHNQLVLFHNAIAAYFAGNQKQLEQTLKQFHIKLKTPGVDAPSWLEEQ
# Sequence of UniProt Q7Z591 (Q7Z591 whole entry, looked up): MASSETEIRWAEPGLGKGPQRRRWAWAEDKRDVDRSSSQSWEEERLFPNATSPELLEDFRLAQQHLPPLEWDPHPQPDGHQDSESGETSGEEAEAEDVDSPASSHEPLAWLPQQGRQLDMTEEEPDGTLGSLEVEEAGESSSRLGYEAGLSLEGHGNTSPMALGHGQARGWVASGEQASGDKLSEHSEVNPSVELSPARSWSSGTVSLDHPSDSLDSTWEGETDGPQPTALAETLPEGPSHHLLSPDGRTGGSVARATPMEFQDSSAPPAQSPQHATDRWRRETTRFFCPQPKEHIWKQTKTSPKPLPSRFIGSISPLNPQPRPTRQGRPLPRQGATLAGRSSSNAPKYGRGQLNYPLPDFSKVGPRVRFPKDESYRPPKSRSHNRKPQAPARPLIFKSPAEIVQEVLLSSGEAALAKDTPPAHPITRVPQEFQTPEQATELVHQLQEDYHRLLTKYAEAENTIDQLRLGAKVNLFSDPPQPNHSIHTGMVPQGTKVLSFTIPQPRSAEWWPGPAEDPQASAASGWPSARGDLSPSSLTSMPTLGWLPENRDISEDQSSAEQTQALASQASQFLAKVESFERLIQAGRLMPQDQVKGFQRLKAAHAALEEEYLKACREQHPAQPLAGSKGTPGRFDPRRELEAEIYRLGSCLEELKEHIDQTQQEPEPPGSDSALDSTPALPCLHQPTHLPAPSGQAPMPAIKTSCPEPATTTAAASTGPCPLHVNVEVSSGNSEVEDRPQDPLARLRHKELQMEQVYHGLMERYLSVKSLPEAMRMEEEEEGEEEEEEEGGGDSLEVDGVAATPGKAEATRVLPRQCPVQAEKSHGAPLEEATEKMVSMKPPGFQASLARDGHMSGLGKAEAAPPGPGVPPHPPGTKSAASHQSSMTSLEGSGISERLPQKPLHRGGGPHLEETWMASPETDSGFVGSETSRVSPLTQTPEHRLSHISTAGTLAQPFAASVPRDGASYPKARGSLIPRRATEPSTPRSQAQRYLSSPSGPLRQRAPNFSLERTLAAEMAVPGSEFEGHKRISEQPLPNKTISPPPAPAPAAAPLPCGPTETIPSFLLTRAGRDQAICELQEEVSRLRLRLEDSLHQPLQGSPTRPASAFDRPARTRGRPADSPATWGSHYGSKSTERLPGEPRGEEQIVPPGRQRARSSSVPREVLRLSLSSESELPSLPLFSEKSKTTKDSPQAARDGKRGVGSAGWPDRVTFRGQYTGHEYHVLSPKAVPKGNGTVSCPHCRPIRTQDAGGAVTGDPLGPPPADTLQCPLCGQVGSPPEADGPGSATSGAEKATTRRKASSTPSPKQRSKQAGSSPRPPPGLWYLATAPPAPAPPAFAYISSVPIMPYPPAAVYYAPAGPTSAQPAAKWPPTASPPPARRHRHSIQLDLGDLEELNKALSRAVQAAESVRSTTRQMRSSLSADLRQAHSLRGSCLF
Target,log2 fold change (erlotinib),log2 fold change [1],log2 fold change [2],log2 fold change [3],log2 fold change [4],log2 fold change [5],log2 fold change [6],log2 fold change [7],log2 fold change [8],log2 fold change [9],log2 fold change (IRAK-1-4 Inhibitor I),log2 fold change (ibrutinib),log2 fold change [10],log2 fold change (ralimetinib),log2 fold change [11],log2 fold change [12],log2 fold change [13],log2 fold change (pinometostat),log2 fold change [14],log2 fold change [15]
ACSL1 (UniProt P33121),-0.015,0.067,0.017,0.03,0.005,0.018,0.057,0.016,-0.021,0.002,-0.004,0.017,-0.037,-0.018,0.01,-0.243 (active),-0.057,0.008,0.058,0.03
AGPAT1 (UniProt Q99943),0.04,-0.004,0.008,-0.014,0.013,0.029,-0.015,-0.001,0.001,0.048,0,-0.083,-0.051,0.012,-0.109,0.06,-0.005,0.02,-0.006,-0.017
AMFR (UniProt Q9UKV5),0.116,0,-0.022,-0.062,-0.046,0.058,0.026,-0.062,0.002,-0.009,-0.083,-0.039,0.07,0.117,-0.034,-0.375 (active),0.12,0.077,-0.011,0.019
ACAP2 (UniProt Q15057),-0.002,0.054,0.062,-0.05,0.056,0.037,-0.032,-0.012,-0.042,-0.013,-0.033,-0.012,-0.038,0,-0.031,-0.065,0.061,0.029,-0.036,0.004
APLP2 (UniProt Q06481),0.003,0.009,-0.023,-0.034,0.023,0.004,0.044,-0.03,-0.047,-0.002,-0.073,-0.005,-0.004,0.086,0.133,0.167,0.062,0,-0.017,-0.225
ACP1 (UniProt P24666),0.149,0.06,0.035,-0.066,0.224,-0.059,–,0.109,-0.001,-0.015,-0.027,-0.073,-0.083,–,-0.238,-0.071,–,0.107,-0.055,-0.087
ACIN1 (UniProt Q9UKV3),0.116,-0.1,-0.033,0.006,0.051,0.007,0,-0.012,-0.041,-0.038,-0.052,0.004,-0.155,0.063,0.043,-0.022,-0.026,-0.006,-0.017,-0.369 (active)
ABCA3 (UniProt Q99758),0.011,0.087,0.002,0.057,-0.027,-0.056,0.01,0.031,0.094,-0.034,-0.012,-0.051,-0.005,-0.096,-0.096,-0.007,-0.017,0.203,–,0.054
BRD4 (UniProt O60885),-0.151,0.078,0.054,0.003,0.025,-0.003,0.213,-0.002,-0.121,-0.117,–,-0.018,-0.254,-0.174,-0.011,0.094,-0.035,–,0.047,0.101
AKNA (UniProt Q7Z591),-0.147,–,–,0.195,–,–,–,–,–,–,–,–,–,–,–,-0.659 (active),–,–,–,–
AUNIP isoform 2 (UniProt Q9H7T9),-0.023,0.066,–,0.297,0.083,–,–,0.027,0.041,0.066,–,–,-0.219,–,–,-0.134,–,–,–,-0.141
ANK2 (UniProt Q01484),-0.089,-0.173,–,-0.028,0.325,-0.059,0.011,-0.031,-0.126,-0.131,-0.069,-0.024,-0.058,-0.029,–,-0.178,0.08,0.062,0.071,0.423 (active)
AZI2 (UniProt Q9H6S1),-0.039,–,–,-0.211,–,0.009,-0.012,–,-0.025,0.04,–,0.046,–,-0.241,–,-0.126,-0.09,–,-0.018,0.022
ARRDC1 (UniProt Q8N5I2),-0.079,–,-0.075,0.038,–,-0.05,0.042,–,-0.03,-0.066,–,0.062,–,0.076,0.102,-0.07,0.094,–,-0.075,0.045
ATXN3 isoform 1 (UniProt P54252),0.082,0.107,–,0.038,-0.042,0.082,-0.038,-0.115,-0.073,-0.002,-0.031,0.028,0.065,0.018,–,-0.314,0.234,0.021,0.018,0.016
ALDH2 isoform 2 (UniProt P05091),–,-0.197,-0.106,–,0.6,0.07,-0.263,0.131,0.208,0.032,–,-0.1,-0.133,-0.18,0.029,–,0.063,–,–,0.087
BRMS1 (UniProt Q9HCU9),–,-0.656 (active),0.075,–,0.09,–,–,-0.041,0.024,0.119,–,–,0.055,–,-0.002,–,–,–,–,-0.014
ARFIP1 isoform 2 (UniProt P53367),0.106,–,-0.064,-0.051,–,-0.06,–,–,–,–,-0.051,-0.055,–,–,-0.186,-0.048,–,0.043,0.029,–
AP2M1 (UniProt C9JTK4),–,-0.114,0.036,–,0.322,0.172,–,-0.12,0.084,-0.065,0.056,-0.044,0.049,–,0.005,–,–,0.03,0.085,0.001
ADPRH (UniProt P54922),-0.021,–,-0.047,-0.047,–,0.008,-0.011,–,0.141,-0.065,0.056,0.001,–,-0.003,-0.084,0.107,-0.033,0.021,-0.032,0.037
